Inconclusive results are not listed. A number with no mark means an inactive call. Calls come from the whole dose curve; as a rule, active = well fitted cell-killing curve with a large enough effect in the repeat runs; inconclusive = weak or mixed curves, or effect the other way; inactive = no such curve, though single readings can be large or run the other way.
% is set by controls: 0 for no effect and ±100 for the full control effect.

The assay can be described thus: qHTS assay to identify small molecule antagonists of the vitamin D receptor (VDR) signaling pathway - cell viability counter screen (AID 743225). Note: nearly all actives have a fitted effect of over 50% in size. As to conditions: VDR-bla HEK293T viability, CellTiter-Glo luminescence, 16 h; series mostly up to 61 µM; viability change, negative = cytotoxic: at the top concentration. The text has this:
U.S. Tox21 Program National Center for Advancing Translational Sciences [NCATS] NIH Chemical Genomics Center [NCGC] U.S. Environmental Protection Agency [EPA] National Institutes of Environmental Health Sciences [NIEHS] National Toxicology Program [NTP] U.S. Food and Drug Administration [FDA] Tox21 Assay Overview: The vitamin D receptor (VDR), a member of nuclear hormone receptor superfamily, plays a critical role in calcium homeostasis and bone metabolism. It is also involved in cell differentiation and growth, and thrombogenicity. To identify the compounds that inhibit VDR signaling, the VDR-UAS-bla HEK 293T cell line (Invitrogen, Carlsbad, CA, USA) containing a beta-lactamase reporter gene under the control of an upstream activator sequence (UAS) was used to screen the Tox21 10K compound library. The cytotoxicity of the Tox21 compound library against the VDR-bla cell line was tested in parallel by measuring the cell viability using CellTiter-Glo assay (Promega, Madison, WI) in the same wells.
Tox21 Assay Protocol Summary: VDR-bla cells were dispensed at 2,000 cells/5 uL of assay medium per well into black wall/clear-bottom 1536-well plates using a Multidrop Combi (Thermo Fisher Scientific, Waltham, MA) dispenser. After the assay plates were incubated at a 37C and 5% CO2 for 4 h, 23 nL of compounds dissolved in DMSO, positive controls or DMSO only was transferred to the assay plate by a Pintool station (Kalypsys, San Diego, CA), followed by addition of 1 uL of 1-alpha, 25-Dihydroxy Vitamin D3 (3 nM, final concentration in the wells) using a Bioraptr Flying Reagent Dispenser (FRD) workstation (Beckman Coulter, Indianapolis, IN). The plates were incubated at 37C and 5% CO2 for 16 h, and then 1 uL of LiveBLAzerTM B/G FRET substrate was added using a Bioraptr FRD. The plates were incubated at room temperature for 2 h and fluorescence intensity was measured by an Envision plate reader (PerkinElmer, Shelton, CT). For cell viability readout that measures cytotoxicity, 3 ul/well of CellTiter-Glo reagent was added into the assay plates using a Bioraptr FRD. After 30 min incubation at room temperature, the luminescence intensity in the plates was measured using a ViewLux plate reader (PerkinElmer).
Regarding `CCOc1c(N2CCOCC2)cnn(C)c1=O`, the “viability change, negative = cytotoxic” value was 1.82%.

Consider `COc1cccc(OC)c1C(=O)N[C@@H]1C(=O)N2[C@@H]1SC(C)(C)[C@@H]2C(=O)O`, for which the “viability change, negative = cytotoxic” value was 2.43%.

As for `C=C(C)C(=O)OCCOCCOCCOCCOC(=O)C(=C)C`, the “viability change, negative = cytotoxic” value is 0.162%.

For the compound `NCCCC[C@H](N[C@@H](CCc1ccccc1)C(=O)O)C(=O)N1CCC[C@H]1C(=O)O`, the “viability change, negative = cytotoxic” value is -3.64%.

As for `CC1=NS(=O)(=O)c2cc(Cl)ccc2N1`, the “viability change, negative = cytotoxic” value was 20.7%.

Consider `CC1=CCC(O)(C(C)C)CC1` (stereo not given), for which the “viability change, negative = cytotoxic” value is 3.3%.

With `CN1CCC(=C2c3ccccc3CCc3cccnc32)CC1`, the “viability change, negative = cytotoxic” value is -5.03%.

As for `CNC(=O)Nc1ccc(Cl)c(Cl)c1`, the “viability change, negative = cytotoxic” value is -4.75%.

`O=C(c1ccccc1O)c1ccccc1O`: the “viability change, negative = cytotoxic” value was -9.37%.

On to `Cc1ccc(C(=O)Nc2ccc(S(=O)(=O)O)c3cc(S(=O)(=O)O)cc(S(=O)(=O)O)c23)cc1NC(=O)c1cccc(NC(=O)Nc2cccc(C(=O)Nc3cc(C(=O)Nc4ccc(S(=O)(=O)O)c5cc(S(=O)(=O)O)cc(S(=O)(=O)O)c45)ccc3C)c2)c1`, for which the “viability change, negative = cytotoxic” value is -10.4%.

Turning to `CC(=O)N[C@H]1[C@H]([C@H](O)[C@H](O)CO)OC(C(=O)O)=C[C@@H]1N=C(N)N`, the “viability change, negative = cytotoxic” value is 4.03%.

In the case of `C[C@H]1C[C@H]2[C@@H]3CCC4=CC(=O)C=C[C@]4(C)[C@H]3C(=O)C[C@]2(C)[C@@]1(O)C(=O)CO`, the “viability change, negative = cytotoxic” value is 13.1%.

Turning to `CCC(C(=O)NC(=O)NC(C)=O)c1ccccc1` (stereo not given), the “viability change, negative = cytotoxic” value is 7.38%.

Take `CCCCCCCCN1CCCC1=O`: the “viability change, negative = cytotoxic” value was 1.16%.

For the compound `O=C(CO)[C@@H](O)[C@H](O)[C@@H](O)CO`, the “viability change, negative = cytotoxic” value is -4.1%.

With `CC1=C(C/C=C(\C)CCC[C@H](C)CCC[C@H](C)CCCC(C)C)C(=O)c2ccccc2C1=O`, the “viability change, negative = cytotoxic” value was 7.84%.

As to `COCCOCC(OC)OC`, the “viability change, negative = cytotoxic” value is -1.08%.

With `CCCc1nn(C)c2c(=O)[nH]c(-c3cc(S(=O)(=O)N4CCN(C)CC4)ccc3OCC)nc12`, the “viability change, negative = cytotoxic” value is 0%.

In the case of `COc1ccnc(CS(=O)c2nc3cc(OC(F)F)ccc3[nH]2)c1OC` (stereo not given), the “viability change, negative = cytotoxic” value is -26.2% [at 78.8 µM].

For `Nc1ccn([C@@H]2O[C@H](CO)[C@@H](O)[C@@H]2O)c(=O)n1`, the “viability change, negative = cytotoxic” value was -2.81%.

`CCCCCCCCCC[N+](C)(C)[O-]`: the “viability change, negative = cytotoxic” value is 8.17%.

`CCOc1ccccc1OCC`: the “viability change, negative = cytotoxic” value was 15%.

In the case of `CC(CO)(CO)[N+](=O)[O-]`, the “viability change, negative = cytotoxic” value was 11.1%.

For `CC(=O)OCC(=O)[C@@]1(O)[C@H](C)C[C@H]2[C@@H]3CCC4=CC(=O)C=C[C@]4(C)[C@@]3(F)[C@@H](O)C[C@@]21C`, the “viability change, negative = cytotoxic” value was -12.4%.

For the compound `CC(C)C[C@@H](N)C(=O)O`, the “viability change, negative = cytotoxic” value was 0.947% [at 28.5 µM].

Consider `CCOC(=O)COC(=O)c1ccccc1C(=O)OCC`, for which the “viability change, negative = cytotoxic” value is -24.3%.

In the case of `CCOc1ccc2nc(S(N)(=O)=O)sc2c1`, the “viability change, negative = cytotoxic” value is -6.91%.

For `O=S(=O)(O)c1cccc2ccccc12`, the “viability change, negative = cytotoxic” value was 3.28%.

Regarding `C1CCC2(CCCCO2)OC1`, the “viability change, negative = cytotoxic” value is -7.92%.

`CC(=O)N1C[C@H](O)C[C@H]1C(=O)O`: the “viability change, negative = cytotoxic” value is -13.9%.

With `[K+]`, the “viability change, negative = cytotoxic” value was 2.56%.

As to `CC[N+](CC)(CC)CCOc1cccc(OCC[N+](CC)(CC)CC)c1OCC[N+](CC)(CC)CC`, the “viability change, negative = cytotoxic” value was -1.59%.

In the case of `CC(=O)c1cnccn1`, the “viability change, negative = cytotoxic” value was -3.97% [at 78.8 µM].

With `CC(=O)c1ccccc1[N+](=O)[O-]`, the “viability change, negative = cytotoxic” value is -9.28%.

With `Nc1ccn([C@@H]2O[C@H](CO)[C@@H](O)C2O)c(=O)n1` (stereo not given in full), the “viability change, negative = cytotoxic” value was 13.6%.

For `O=C(O)CC(C(=O)O)S(=O)(=O)O` (stereo not given), the “viability change, negative = cytotoxic” value is 11.2%.

For `CO[Si](C)(OC)c1ccccc1`, the “viability change, negative = cytotoxic” value is 30%.

For the compound `C[N+]1(C)CCCC(OC(=O)C(O)(c2ccccc2)c2ccccc2)C1` (stereo not given), the “viability change, negative = cytotoxic” value was -25.6%.

Take `Cc1ccccc1N=C(N)N=C(N)N`: the “viability change, negative = cytotoxic” value was 6.81%.

Take `CCN(Cc1ccccc1)c1ccccc1`: the “viability change, negative = cytotoxic” value was -4.74%.
